VACV Venus inh = vaccinia inhibition (Venus reporter) | hit rate 0.46% among 330,000 | Vaccinia virus Venus reporter expression, fluorescence | Potency, µM (highest dose often 36.5 µM), usual class: inhibitors; calls by dose curve; tested in A549 cells; also: nearly all actives have a fitted effect of over 30% in size
Lassa entry inh = inhibitors of Lassa virus binding or cell entry; Lassa virus pseudotype entry inhibition, cell reporter; Potency, µM (series often up to 37.9 µM), most hits filed as inhibitors; hit rate 1.2% among 300,000; AID 540256; calls by dose curve; tested in HEK293 cells; also: nearly all actives have a fitted effect of over 50% in size
Vaccinia mCherry = vaccinia inhibition (mCherry reporter); hit rate 0.63% among 310,000; AID 720579; Potency, µM (series often up to 36.5 µM), usual class: inhibitors; Vaccinia virus mCherry reporter infection, fluorescence; calls by dose curve; tested in A549 cells; also: nearly all actives have a fitted effect of over 35% in size
MARV entry inh = Marburg virus entry inhibition. Marburg virus pseudotyped entry inhibition, cell reporter. Potency, µM (doses to about 37.8 µM), hits mostly inhibitors. hit rate 1.8% among 300,000. AID 540276; calls by dose curve; tested in HEK293 cells
CHX counter = affects cycloheximide protein synthesis inhibition readout, counter-screen; AID 2314; hit rate 12% among 300,000; cell reporter, cycloheximide protein synthesis inhibition counterscreen; max response, %; in the data active = max response mostly above about 13%, no sharp cut-off; inactive = mostly below about 14%; also: read at 38.3 µM for the half of the compounds with a filed dose
Shiga inhibitor = Shiga toxin inhibition | hit rate 9.2% among 290,000 | inhibition, % at 38.7 µM | Vero cells, Shiga toxin protein synthesis inhibition reporter; in the data active = inhibition mostly above about 28%, no sharp cut-off; inactive = mostly below about 43%
Hits are given with their value; 0 = inactive; ? = inconclusive; - = no result given; ! = repeats disagree. Shown is part of a subset that was picked to be rich in hits.

SMILES | VACV Venus inh | Lassa entry inh | Vaccinia mCherry | MARV entry inh | CHX counter | Shiga inhibitor
CC(C(=O)Nc1ccc(S(=O)(=O)N2CCCC2)cc1)N1CCCC(C(N)=O)C1 (stereo unspecified) | 0 | 0 | 0 | 0 | - | -
Nc1ccccc1SCC(=O)Nc1nccs1 | 0 | ? | 0 | ? | 0 | 0
Cc1ccc2c(c1)sc1nc(-c3cc4cc(Cl)ccc4oc3=O)cn12 | 0 | 0 | 0 | - | - | -
O=C(Cn1cc(SCc2ccc(F)cc2)c2ccccc21)N1CCOCC1 | 0 | 0 | 0 | ? | 36 | 16
O=c1c(-c2ccc(O)cc2)coc2cc(OC3OC(CO)C(O)C(O)C3O)cc(O)c12 (stereo unspecified) | 0 | ? | 0 | ? | 22 | 68
N#Cc1c(NC(=S)NC(=O)c2ccccc2)sc2c1CCC2 | 0 | 0 | 0 | ? | 32 | 0
O=C(CSc1ncnc2sccc12)Nc1ccc(S(=O)(=O)N2CCOCC2)cc1 | ? | 0 | ? | 0 | - | -
O=C(/C=C/c1cccc(F)c1)Nc1ccc(S(=O)(=O)Nc2ncccn2)cc1 | 0 | 0 | ? | 0 | 0 | 0
O=C(Nc1c(Cl)ccc2nsnc12)c1ccc([N+](=O)[O-])o1 | - | - | - | - | 41 | 51
CCN(CC)CCCNC(=O)c1oc2ccc(S(=O)(=O)N3CC(C)CC(C)C3)cc2c1C (stereo unspecified) | 0 | ? | ? | 10µM | 0 | 0
CC(C)(C)C(=O)CC(=O)Nc1ccc(Cl)c(N)c1 | 0 | 0 | 0 | ? | 47 | 167
COc1ccc(C2c3c(n(C)c4ccccc34)C(=O)N2CC(=O)Nc2ccc(C)cc2Cl)cc1 (stereo unspecified) | 0 | ? | 0 | - | - | -
CCOC(=O)c1sc(NC(=O)CSc2nc3cccnc3n2C)nc1C | 0 | 0 | 0 | 0 | 0 | 0
Cc1ccc(NC(=O)c2cc(-c3ccccc3)n[nH]2)cc1 | - | - | - | - | 39 | 49
COc1cc(/C=C(\C#N)c2nc3ccccc3[nH]2)ccc1Oc1ccc([N+](=O)[O-])cn1 | 0 | 0 | ? | ? | 23 | 0
Cc1oc2ccc(O)cc2c1C(=O)OC(C)C | 0 | 0 | 0 | 0 | 22 | 0
CCN(CC)C(=O)c1ccc(NC(=O)c2cccc(F)c2)cc1 | - | 0 | - | 0 | 35 | 0
CC(C)CN(CC(C)C)c1ccc(/C=C/c2ccnc3ccccc23)cc1 | 0 | - | 0 | - | - | -
O=C(NC1CCN(C(=O)NCc2ccccc2)CC1)c1cccc(F)c1 | 0 | ? | 0 | 0 | 0 | 0
CCCCCCCCOC(=O)c1cc([N+](=O)[O-])c(Sc2ncnc3nc[nH]c23)c([N+](=O)[O-])c1 | 0 | 11.2µM | 0 | ? | - | -
CCCn1c2ccccc2c2nc3ccccc3nc21 | 0 | 0 | 0 | 0 | 19 | 0
C/C(=N/NC(=O)c1ccc(Cl)s1)c1cccnc1 | 0 | ? | ? | 0 | 0 | 0
COc1ccc(-n2nc(C)c3sc(C)nc3c2=O)cc1 | 0 | 0 | 0 | 0 | 9.6 | 0
Nc1ccc(-c2nc3ncccc3o2)c(O)c1 | - | - | - | - | 21 | 69
CCOC(=O)c1cnc2ccc(OCC)cc2c1NCc1cccnc1 | 0 | 0 | 0 | ? | 26.6 | 42.4
SMILES | VACV Venus inh | Lassa entry inh | Vaccinia mCherry | MARV entry inh | CHX counter | Shiga inhibitor
C=C(C)Cn1c(C)cc(C)c(S(=O)(=O)c2ccc(C)cc2)c1=O | 0 | 0 | 0 | 0 | 0 | 0
O=C(NCCN1CCOCC1)c1cc2ccccc2o1 | 0 | 0 | 0 | 0 | 0 | 0
CCN(CC)c1ccc(NC(=O)CN(C)Cc2cccs2)cc1 | 0 | 0 | ? | 0 | 0 | 0
N#C/C(=C\c1ccc(N2CCOCC2)o1)c1ccccc1 | 0 | ? | 0 | ? | 34 | 0
Cn1c(-c2ccc(C=O)s2)nc2ccccc21 | 0 | ? | - | 0 | 22.6 | 0
CCOc1ccccc1C=NNC(=O)C(=O)NN=Cc1ccccc1OCC | 0 | 0 | 0 | 0 | - | -
CCOC(=O)c1c(NC(=S)Nc2ccc(Cl)cc2)sc2c1CCN(C)C2 | 0 | 0 | 0 | 0 | 0 | 0
O=C(O)c1ccc(-c2nnc(-c3cccc(Br)c3)o2)cc1 | - | - | - | - | 19.9 | 35.4
CN1C(C(=O)NCC2CC2)CC2Cn3c(nc4cc(Cl)c(Cl)cc43)C21 (stereo unspecified) | 0 | - | 0 | - | 0 | 0
COC(=O)c1ccc(C)cc1 | 0 | - | 0 | - | - | -
C=CCN1c2ccccc2[C@]23C[C@@H](C(=O)OC)N(C(=O)Nc4ccc(C(F)(F)F)cc4)C2=NC(C(=O)OC)=C(C(=O)OC)[C@H]13 | - | - | - | 0 | - | -
Cc1ccc(SCc2c(C#N)c3ccccc3n2C)cc1 | 0 | 0 | 0 | ? | 0 | 0
CC(=O)Nc1ccc(S(=O)(=O)NCC2CCC(C(=O)N3CCCCCC3)CC2)cc1 (stereo unspecified) | 0 | 3.55µM | 0 | 0 | 0 | 0
Cc1ccc(S(=O)(=O)NCC(=O)OCc2nnc(-c3ccccc3)o2)cc1C | 0 | 0 | - | ? | 19.9 | 0
CN(C)c1ccc(/C=C/c2cccc3cc4ccccc4nc23)cc1 | 16µM | - | 11µM | - | - | -
Cc1ccc2c(=O)n3c(nc2c1)C(Cc1ccccc1)NC(=O)c1cc2ccccc2cc1-3 (stereo unspecified) | 0 | - | 0 | - | - | -
CCCCOc1ccc(C(=O)NCc2cn3cccc(C)c3n2)cc1 | 0 | 0 | 0 | 0 | - | -
O=C(N/N=C/c1cccc(O)c1)N/N=C/c1cccc(O)c1 | 0 | ? | 0 | ? | 28.2 | 55.1
COc1cc(OC)c(OC)cc1CN1CCN(c2ccccc2OC)CC1 | 0 | 0 | 0 | 0 | 0 | 0
Cc1ccc(-n2ncc3c2CCCC3NC(=O)CCn2ccnc2C)cc1C (stereo unspecified) | 0 | 0 | 0 | ? | - | -
O=C(Nc1ccc(NC(=O)C2CCCCC2)nc1)c1ccccn1 | 0 | ? | 0 | ? | 44 | 81
O=C1Nc2ccccc2Oc2cc([N+](=O)[O-])ccc21 | 0 | 0 | 0 | 0 | 0 | 0
CC(C)c1nc2cc(C(=O)N(C)C3CCOCC3)ccc2o1 | 0 | 0 | 0 | 0 | 37 | 42
Cc1cc2n(n1)C(c1ccc(N(C)C)cc1)Nc1ccccc1-2 (stereo unspecified) | - | 0 | - | ? | 47 | 48
COc1ccc2cc3cc(C(=O)NCc4ccccn4)oc3nc2c1 | 0 | 0 | 0 | 0 | 0 | 0
SMILES | VACV Venus inh | Lassa entry inh | Vaccinia mCherry | MARV entry inh | CHX counter | Shiga inhibitor
Cc1csc2ncnc(NC3CCN(Cc4ccccc4)CC3)c12 | 0 | 0 | 0 | 10µM | 0 | 0
CCOc1ccccc1NC(=O)c1ccc2c(O)c(S(=O)(=O)c3ccccc3)c(=O)[nH]c2c1 | 0 | - | 0 | - | - | -
CC(=O)Nc1nnc(SCc2ccccc2F)s1 | - | 0 | - | 0 | 24 | 44
Cc1ccc(-c2c3c(=O)n(C)c(=O)n(C)c3c3n2-c2ccccc2NC3c2ccc(C)cc2O)cc1 (stereo unspecified) | 0 | 0 | ? | ? | - | -
CC(C)(C)C(=O)CSc1ncnc2c1cnn2-c1ccccc1 | 0 | ? | 0 | ? | 43 | 62
CC(=O)c1ccc(NC(=O)COC(=O)c2c3c(nc4ccccc24)/C(=C\c2cccs2)CCC3)cc1 | ? | ? | 0 | 8.91µM | 14.7 | 0
COc1cc2c(cc1OC)[C@H]1C(=O)c3ccc4c(c3O[C@H]1CO2)C[C@@H](C(C)(C)O)O4 | 0 | - | ? | - | - | -
COc1ccc(/C(N)=N/OC(=O)Cc2ccc(C)cc2)cc1 | 0 | 0 | 0 | 0 | 30.1 | 50.1
Fc1ccc(N/N=C/c2ccc(N3CCOCC3)cc2)c(F)c1 | 0 | ? | 0 | ? | 34.0 | 75.1
Fc1cccc(/C=N/Nc2nncc3ccccc23)c1 | - | - | - | - | 56.5 | 85.5
CCCS(=O)(=O)NC(=O)C1(C)CCCN(C(=O)CCc2cccs2)C1 (stereo unspecified) | 0 | - | 0 | - | - | -
